{"source": "PubChem BioAssay (NCATS)", "note": "Results filed as inconclusive are left out. Active and inactive are the calls of the source. Calls follow the shape of the dose curve; as a rule, active = well fitted cell-killing curve with a large enough effect in the repeat runs; inconclusive = weak or mixed curves, or effect the other way; inactive = flat fitted curve, though single readings scatter."}
{"test": "qHTS assay for small molecule antagonists of the retinoid-related orphan receptor gamma (ROR-gamma) signaling pathway - cell viability counter screen (AID 720652);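 also: compound exposure lasted 16 hr before ATP read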", "details": "RORgamma reporter cell line viability counter screen; series mostly up to 92.2 µM", "description": "National Center for Advancing Translational Sciences [NCATS]\nNIH Chemical Genomics Center [NCGC]\nNational Institutes of Environmental Health Sciences [NIEHS]\nNational Toxicology Program [NTP]\nNuclear steroid hormone receptors are involved in many biological processes including inflammatory responses, cell proliferation, and apoptosis. Environmental factors or compounds disrupting these nuclear receptor pathways and gene expression may promote susceptibility to immunotoxicants and autoimmune diseases. One important group of these expression factors are the retinoid-related orphan receptors. To assess compounds that may interfere with the retinoid-related orphan receptor gamma (ROR-gamma) transcription factor, a cell-based luciferase assay was used.\nThe CHO cell-based assay utilizes a TET-inducible ROR expression factor and ROR response element-LUC reporter gene. Reporter activity was induced using doxycycline and measured after 16hr incubation. Luminescence was read using Viewlux (PerkinElmer), where a decrease in reporter activity would show a decrease in luminescence. The cytotoxicity of the compounds against ROR response-Luc reporter gene cell line was quantified by measuring the intracellular ATP content.\n1,000 cells in 4 uL/well were dispensed into white wall/solid bottom 1536-well plates using a Multidrop Combi (Thermo Scientific) dispenser. Following incubation at 37 C and 5% CO2 for 5 hr, 23 nL compound or DMSO vehicle were transferred by a pin tool, then the plates were treated with 1 ul doxycycline to induce reporter gene activity. After 16 hr incubation at 37 C and 5% CO2, 5 uL/well of CellTiter-Glo reagent (Promega) was then added to each plate using a Flying Reagent Dispenser and incubated at room temperature for 30 min. The luminescence intensity was quantified on a ViewLux plate reader (PerkinElmer)."}
{"smiles": "Nc1ccccc1C(=O)O", "outcome": "inactive"}
{"smiles": "COc1cc(OC)c(OC)cc1C=O", "outcome": "inactive"}
{"smiles": "NCCc1ccc(O)cc1", "outcome": "inactive"}
{"smiles": "Oc1ccc(Cl)cc1", "outcome": "inactive"}
{"smiles": "C[C@]12CCC(=O)C=C1CC[C@@H]1[C@@H]2CC[C@]2(C)C(=O)CC[C@@H]12", "outcome": "inactive"}
{"smiles": "O=P1(N(CCCl)CCCl)NCCCO1", "note": "(configuration not stated)", "outcome": "inactive"}
{"smiles": "CCC(C)(C)c1ccc(O)cc1", "outcome": "inactive"}
{"smiles": "COP(=S)(OC)Oc1ccc(SC)c(C)c1", "outcome": "inactive"}
{"smiles": "COC(=O)C(c1ccccc1)C1CCCCN1", "note": "(configuration not stated)", "outcome": "inactive"}
{"smiles": "C[C@]12CCC(=O)C=C1CC[C@@H]1[C@@H]2CC[C@@]2(C)[C@H]1CC[C@]2(C)O", "outcome": "inactive"}
{"smiles": "CCCC(C)(COC(N)=O)COC(N)=O", "outcome": "inactive"}
{"smiles": "CC(C)NC(C)C", "outcome": "inactive"}
{"smiles": "Nc1ccccc1", "outcome": "inactive"}
{"smiles": "CCOC(=O)CC(SP(=S)(OC)OC)C(=O)OCC", "note": "(configuration not stated)", "outcome": "inactive"}
{"smiles": "C[C@]1(O)CC[C@H]2[C@@H]3CCC4=CC(=O)CC[C@]4(C)[C@@]3(F)[C@@H](O)C[C@@]21C", "outcome": "inactive"}
{"smiles": "CN1C[C@H](C(=O)N[C@]2(C)O[C@@]3(O)[C@@H]4CCCN4C(=O)[C@H](Cc4ccccc4)N3C2=O)C=C2c3cccc4[nH]cc(c34)C[C@H]21", "outcome": "inactive"}
{"smiles": "CC(C)c1cccc(C(C)C)c1O", "outcome": "inactive"}
